Data taken from PubChem BioAssay (EPA / NIEHS).
Active and inactive are the calls of the source. How the source made its calls: active means hit-call score of the fitted dose curve at least 0.9, where 1 is the maximum; inactive means score below 0.9.

How the values were obtained:
[1] = ATG_CRE_CIS: Attagene CIS-FACTORIAL HepG2 Assay for human cAMP Responsive Element (CRE) binding protein 3 (AID 2282926); settings: HepG2 CRE cis-reporter, Attagene multiplexed mRNA; actives raise or lower the signal
Outline: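 Liver-derived HepG2, transfected with a CRE-containing reporter panel, exposed 24 h; transcript levels sized and quantified by capillary electrophoresis of labelled amplicons; signal changes either way referenced to vehicle.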

[2] = molecular target: CCAAT/enhancer-binding protein beta (Homo sapiens) (UniProt P17676); test: ATG_C_EBP_CIS: Attagene CIS-FACTORIAL HepG2 Assay for human CCAAT/Enhancer Binding Protein (C/EBP) beta (AID 2282927); settings: HepG2 Attagene cis-factorial transcription factor reporter; actives raise or lower the signal
Outline: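 Transiently transfected HepG2 (MRTU library, endogenous TF-driven promoters); 24 h dosing; total RNA → oligo(dT) RT → PCR → 6-FAM primer extension → HpaI digest → CE; fit bidirectionally vs DMSO.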

[3] = ATG_CMV_CIS: Attagene CIS-FACTORIAL HepG2 Assay for human CMV (Internal Marker) (AID 2282928); settings: HepG2 CMV promoter reporter, transcription factor profiling; actives raise or lower the signal;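 further: endpoint acts as a background internal control marker rather than a target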
Outline: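 Reporter transcripts from transfected HepG2 cells are isolated after 24 h of chemical dosing, reverse-transcribed and amplified. Fragments labeled with 6-FAM are cut with HpaI and quantified by capillary electrophoresis; DMSO defines baseline.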

[4] = ATG_DR4_LXR_CIS: Attagene CIS-FACTORIAL HepG2 Assay for human Liver X Receptor (LXR), DR4 submotif (AID 2282929); settings: HepG2 Attagene DR4 cis-reporter, mRNA transcription; actives raise or lower the signal
Outline: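 The endpoint is DR4-element-driven reporter transcripts after 24 h chemical exposure of transfected HepG2 cells. These were measured via RT-PCR and capillary electrophoresis, and gain or loss of signal was fitted relative to DMSO controls.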

[5] = molecular target: Aryl hydrocarbon receptor (Homo sapiens) (UniProt P35869); test: ATG_Ahr_CIS: Attagene CIS-FACTORIAL HepG2 Assay for human Aryl Hydrocarbon Receptor (Ahr) (AID 2282930); settings: HepG2 AhR cis-factorial reporter transcription; actives raise or lower the signal
Outline: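 Read-out: reporter mRNA quantified by RT-PCR with fluorescent primer extension and capillary electrophoresis. Human HepG2 liver cells carried transfected cis-promoter reporter units and were exposed to chemical for 24 h; gain or loss fitted relative to DMSO.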

[6] = ATG_AP_1_CIS: Attagene CIS-FACTORIAL HepG2 Assay for human Activator Protein 1 (AP-1) (AID 2282931); settings: HepG2 Attagene cis-factorial AP-1 reporter mRNA; actives raise or lower the signal
Outline: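 Readout is reporter transcript level from endogenous transcription factor activity, quantified by RT-PCR with fluorescent primer extension and capillary electrophoresis. Transiently transfected HepG2 cells, 24 h exposure. Curves fitted both directions versus DMSO.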

[7] = ATG_AP_2_CIS: Attagene CIS-FACTORIAL HepG2 Assay for human Activator Protein 2 (AP-2) (AID 2282932); settings: HepG2 AP-2 cis-reporter, Attagene transcription factor profiling; actives raise or lower the signal
Outline: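 Liver-derived HepG2 line, cis-reporter system measuring endogenous factors; 24 h dosing; reporter mRNA detected by fluorescent RT-PCR and capillary electrophoresis.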

[8] = ATG_BRE_CIS: Attagene CIS-FACTORIAL HepG2 Assay for human Bone Morphogenetic Protein (BMP) Response Element (BRE) (AID 2282933); settings: HepG2 BMP response element reporter, Attagene transcription factor profiling; actives raise or lower the signal
Outline: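 Multiplexed cis-reporter assay, HepG2, 24 h exposure. mRNA from reporter units quantified via RT-PCR/CE; DMSO baseline; bidirectional curve fit.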

[9] = molecular target: Retinoic acid receptor alpha (Homo sapiens) (UniProt P10276); test: ATG_DR5_RAR_CIS: Attagene CIS-FACTORIAL HepG2 Assay for human Retinoic Acid Receptor Alpha (RARE), DR5 submotif (AID 2282934); settings: HepG2 Attagene cis-factorial RARE DR5 reporter, mRNA; actives raise or lower the signal;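 on AC50: reporter responds to endogenous RAR alpha beta and gamma in HepG2 not RARA alone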
Outline: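 Read-out: DR5-driven reporter transcript measured by RT-PCR, 6-FAM primer extension, HpaI digest and capillary electrophoresis. Human HepG2 liver cells carry transiently transfected cis-element reporter constructs; dosing lasts 24 h. Gain or loss of signal fitted against DMSO baseline.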

[10] = ATG_E_Box_CIS: Attagene CIS-FACTORIAL HepG2 Assay for human Enhancer Box (E-box) (AID 2282936); settings: HepG2 E-box cis-reporter transcription, actives raise or lower the signal
Outline: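 In this cell-based setup, HepG2 cells bearing transfected promoter-driven reporter units were exposed to chemicals for 24 h; reporter transcripts were amplified, 6-FAM-labelled, cut with HpaI and sized by capillary electrophoresis.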

[11] = ATG_M_61_CIS: Attagene CIS-FACTORIAL HepG2 Assay for M61 Transcription Factor (Internal Marker) (AID 2282937); settings: HepG2 Attagene CIS-FACTORIAL M61 internal marker reporter; actives raise or lower the signal
Outline: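 Readout is reporter mRNA by RT-PCR, fluorescent primer extension and capillary electrophoresis, with gain or loss fitted relative to DMSO. Transfected HepG2 cells carrying endogenous-TF-driven cis reporters were exposed to chemicals for 24 hours.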

[12] = ATG_EGR_CIS: Attagene CIS-FACTORIAL HepG2 Assay for human Early Growth Response 1 (EGR1) (AID 2282938); settings: HepG2 Attagene CIS-FACTORIAL EGR reporter mRNA; actives raise or lower the signal
Outline: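 After 24 h compound exposure, RNA from reporter-transfected HepG2 cells was reverse-transcribed, PCR-amplified, fluorescently labelled and resolved by capillary electrophoresis. EGR1 reporter transcript changes, up or down, were fitted against DMSO, reflecting endogenous transcription-factor activity.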

[13] = ATG_ERE_CIS: Attagene CIS-FACTORIAL HepG2 Assay for Estrogen Response Element (ERE) (AID 2282940); settings: HepG2 ERE cis-reporter, Attagene RNA transcript; actives raise or lower the signal
Outline: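 Fluorescence of capillary-separated, FAM-labelled reporter cDNA fragments indicates reporter mRNA levels in HepG2 cells exposed to chemicals for 24 h. Transient transfection with cis-regulated units; data fitted in both directions against DMSO.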

[14] = ATG_Ets_CIS: Attagene CIS-FACTORIAL HepG2 Assay for human Erythroblast Transformation Specific (ETS) (AID 2282941); settings: HepG2 ETS cis-reporter transcription, actives raise or lower the signal
Outline: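 Bidirectional fit versus DMSO of reporter mRNA signal, detected by RT-PCR and capillary electrophoresis in HepG2 cells transiently transfected with cis-element reporters and dosed 24 h.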

[15] = molecular target: Hepatocyte nuclear factor 3-beta (Homo sapiens) (UniProt Q9Y261); test: ATG_FoxA2_CIS: Attagene CIS-FACTORIAL HepG2 Assay for human Forkhead box A2 (FOXA2) (AID 2282942); settings: HepG2 cis-reporter transcription factor activity, 24 h; actives raise or lower the signal
Outline: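 Endogenous transcription factor activity is captured via cis-element-driven reporter transcripts in transfected HepG2. Total RNA taken at 24 h post-dosing; labelled RT-PCR products resolved by capillary electrophoresis. Gain or loss fitted versus DMSO.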

[16] = ATG_FoxO_CIS: Attagene CIS-FACTORIAL HepG2 Assay for human Forkhead box O (FoxO) (AID 2282943); settings: HepG2 Attagene cis-reporter, FoxO element, mRNA; actives raise or lower the signal
Outline: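 Read-out: fluorescence of 6-FAM-labelled reporter cDNA fragments resolved by capillary electrophoresis. Transiently transfected HepG2 cells were dosed for 24 h; activity fitted in both directions relative to DMSO controls.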

[17] = ATG_GATA_CIS: Attagene CIS-FACTORIAL HepG2 Assay for human GATA Binding Protein (AID 2282944); settings: HepG2 GATA cis-element reporter, Attagene multiplex mRNA; actives raise or lower the signal
Outline: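 After transfecting HepG2 cells with multiple cis-regulated reporter units, chemicals are dosed for 24 h; isolated RNA undergoes RT-PCR and fluorescent labeling before capillary electrophoresis, with activity expressed against DMSO.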

[18] = ATG_GLI_CIS: Attagene CIS-FACTORIAL HepG2 Assay for human Zinc Finger Protein GLI1 (AID 2282945); settings: HepG2, Attagene cis-factorial reporter mRNA, GLI element; actives raise or lower the signal
Outline: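 Transiently transfected HepG2 cells report endogenous transcription factor activity via cis-element-driven reporter units. After 24 h compound exposure, reporter mRNA was measured by RT-PCR with capillary electrophoresis; bidirectional fitting against DMSO baseline.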

[19] = ATG_M_19_CIS: Attagene CIS-FACTORIAL HepG2 Assay for M19 Transcription Factor (Internal Marker) (AID 2282939); settings: HepG2 Attagene CIS-FACTORIAL M19 internal marker reporter; actives raise or lower the signal
Outline: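 Signals come from fluorescence of labelled reporter-specific PCR fragments resolved by capillary electrophoresis, following 24 h treatment of HepG2 cells transfected with cis-promoter reporter units; activity was fitted in both directions relative to DMSO.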

[20] = molecular target: Transcription factor E2F1 (Homo sapiens) (UniProt Q01094); test: ATG_E2F_CIS: Attagene CIS-FACTORIAL HepG2 Assay for human E2F Transcription Factor 1 (AID 2282935); settings: HepG2 Attagene cis-reporter, E2F reporter RNA transcripts; actives raise or lower the signal
Outline: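 Liver-derived HepG2 cells expressing transfected promoter-driven reporter units received test chemical for 24 hours. Signal gains or losses were fitted bidirectionally against DMSO.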

Measured: AC50

Chain of Retinoic acid receptor alpha (Homo sapiens) (P10276 whole entry, looked up): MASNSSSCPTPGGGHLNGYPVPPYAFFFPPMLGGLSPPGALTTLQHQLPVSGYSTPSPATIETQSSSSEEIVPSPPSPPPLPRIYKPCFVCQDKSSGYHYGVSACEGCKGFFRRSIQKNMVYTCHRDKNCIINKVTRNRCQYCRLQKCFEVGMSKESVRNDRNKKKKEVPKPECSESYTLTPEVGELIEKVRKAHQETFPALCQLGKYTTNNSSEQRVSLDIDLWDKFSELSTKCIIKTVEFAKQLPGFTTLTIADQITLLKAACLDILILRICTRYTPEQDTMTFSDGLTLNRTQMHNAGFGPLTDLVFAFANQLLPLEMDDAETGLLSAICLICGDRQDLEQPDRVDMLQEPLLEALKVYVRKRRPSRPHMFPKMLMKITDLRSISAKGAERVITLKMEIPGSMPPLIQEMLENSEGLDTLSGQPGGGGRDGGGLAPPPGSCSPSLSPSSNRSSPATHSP
Chain of Hepatocyte nuclear factor 3-beta (Homo sapiens) (Q9Y261 whole entry, looked up): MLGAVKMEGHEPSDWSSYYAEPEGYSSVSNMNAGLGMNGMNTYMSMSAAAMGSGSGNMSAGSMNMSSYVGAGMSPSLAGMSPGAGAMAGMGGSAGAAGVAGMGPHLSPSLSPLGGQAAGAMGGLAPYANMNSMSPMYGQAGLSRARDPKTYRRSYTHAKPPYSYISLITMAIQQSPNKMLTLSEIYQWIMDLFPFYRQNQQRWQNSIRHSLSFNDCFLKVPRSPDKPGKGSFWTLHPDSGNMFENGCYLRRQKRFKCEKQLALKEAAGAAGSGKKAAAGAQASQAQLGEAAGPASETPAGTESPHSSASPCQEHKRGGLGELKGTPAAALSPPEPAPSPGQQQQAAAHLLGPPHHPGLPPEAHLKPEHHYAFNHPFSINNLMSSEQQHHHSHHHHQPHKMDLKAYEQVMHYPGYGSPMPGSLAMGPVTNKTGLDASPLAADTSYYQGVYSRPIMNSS
Chain of CCAAT/enhancer-binding protein beta (Homo sapiens) (P17676 whole entry, looked up): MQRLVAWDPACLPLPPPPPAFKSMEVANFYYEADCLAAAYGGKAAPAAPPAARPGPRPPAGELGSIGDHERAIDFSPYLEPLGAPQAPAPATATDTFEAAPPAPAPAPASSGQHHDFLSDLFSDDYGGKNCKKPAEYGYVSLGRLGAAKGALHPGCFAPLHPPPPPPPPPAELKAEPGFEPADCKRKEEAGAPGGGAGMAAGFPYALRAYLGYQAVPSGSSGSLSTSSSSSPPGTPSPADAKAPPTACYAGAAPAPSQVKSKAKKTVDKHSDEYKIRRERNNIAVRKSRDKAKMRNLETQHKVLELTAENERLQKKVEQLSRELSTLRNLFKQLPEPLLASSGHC
Chain of Transcription factor E2F1 (Homo sapiens) (Q01094 whole entry, looked up): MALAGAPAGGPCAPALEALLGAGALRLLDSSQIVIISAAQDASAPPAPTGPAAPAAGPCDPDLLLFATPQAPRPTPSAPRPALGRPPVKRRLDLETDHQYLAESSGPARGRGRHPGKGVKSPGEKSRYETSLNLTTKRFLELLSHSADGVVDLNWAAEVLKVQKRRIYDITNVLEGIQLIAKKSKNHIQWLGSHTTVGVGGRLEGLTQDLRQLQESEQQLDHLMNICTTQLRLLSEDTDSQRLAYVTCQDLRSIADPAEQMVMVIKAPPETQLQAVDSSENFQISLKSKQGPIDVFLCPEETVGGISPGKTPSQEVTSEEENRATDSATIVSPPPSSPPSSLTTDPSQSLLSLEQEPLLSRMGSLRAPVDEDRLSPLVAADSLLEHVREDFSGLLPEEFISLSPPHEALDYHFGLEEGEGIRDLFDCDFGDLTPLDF
Chain of Aryl hydrocarbon receptor (Homo sapiens) (P35869 whole entry, looked up): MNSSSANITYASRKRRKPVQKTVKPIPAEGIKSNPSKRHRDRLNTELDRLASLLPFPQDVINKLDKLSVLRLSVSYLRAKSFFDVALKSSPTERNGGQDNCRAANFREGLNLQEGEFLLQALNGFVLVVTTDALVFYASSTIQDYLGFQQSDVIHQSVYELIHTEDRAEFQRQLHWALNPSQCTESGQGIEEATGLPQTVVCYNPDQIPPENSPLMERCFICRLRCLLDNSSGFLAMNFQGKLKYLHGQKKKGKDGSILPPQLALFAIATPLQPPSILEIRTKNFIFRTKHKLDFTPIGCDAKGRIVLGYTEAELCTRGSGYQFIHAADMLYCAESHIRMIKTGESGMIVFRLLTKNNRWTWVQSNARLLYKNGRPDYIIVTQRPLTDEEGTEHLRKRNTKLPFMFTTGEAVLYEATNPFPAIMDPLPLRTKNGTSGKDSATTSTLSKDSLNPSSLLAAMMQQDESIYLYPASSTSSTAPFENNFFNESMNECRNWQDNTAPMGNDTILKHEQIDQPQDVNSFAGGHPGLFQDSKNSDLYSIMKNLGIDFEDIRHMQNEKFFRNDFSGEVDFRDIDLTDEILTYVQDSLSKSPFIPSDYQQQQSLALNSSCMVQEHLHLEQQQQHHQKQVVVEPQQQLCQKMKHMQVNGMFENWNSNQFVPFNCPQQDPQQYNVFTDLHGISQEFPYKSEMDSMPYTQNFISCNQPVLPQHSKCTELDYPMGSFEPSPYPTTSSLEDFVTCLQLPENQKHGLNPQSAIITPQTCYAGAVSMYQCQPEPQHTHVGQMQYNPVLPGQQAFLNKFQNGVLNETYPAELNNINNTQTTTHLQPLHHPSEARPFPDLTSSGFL

O=c1[nH]c2ccc(S(=O)CCN3CCC(Cc4ccc(F)cc4)CC3)cc2o1 (stereo not given)
active: [4] 173 µM | [8] 100 µM | [12] 121 µM
not listed: [19] | [20]
inactive: all other assays above

CC(C)(O)c1coc(S(=O)(=O)NC(=O)Nc2c3c(cc4c2CCC4)CCC3)c1
not listed: [13] | [20]
inactive: all other assays above

CCCCCCCCO
active: [9] 25.3 µM
not listed: [20]
inactive: all other assays above

O=C(O)c1cccc(Oc2ccccc2)c1
not listed: [20]
inactive: all other assays above

O=P(OC(CCl)CCl)(OC(CCl)CCl)OC(CCl)CCl
active: [1] 72.3 µM | [3] 100 µM | [8] 70.4 µM | [12] 63.5 µM | [19] 149 µM | [14] 156 µM | [16] 169 µM | [18] 145 µM
not listed: [20]
inactive: all other assays above

On1ccccc1=S
active: [10] 8.78 µM
not listed: [13] | [19] | [20]
inactive: all other assays above

CCOC(=O)CC(CC(=O)OCC)(OC(C)=O)C(=O)OCC
not listed: [11] | [13]
inactive: all other assays above

COCCOCCOCCOC
not listed: [11] | [13] | [19] | [20]
inactive: all other assays above

Cn1c(=O)cc(Oc2ccc(F)cc2F)c2cnc(NCC(C)(C)O)nc21
not listed: [9] | [19]
inactive: all other assays above

CC1(C)C(=O)N(Br)C(=O)N1Br
active: [5] 68.5 µM
not listed: [13] | [19] | [20]
inactive: all other assays above

CC(=O)OC[C@H]1O[C@@](COC(C)=O)(O[C@H]2O[C@H](COC(C)=O)[C@@H](OC(C)=O)[C@H](OC(C)=O)[C@H]2OC(C)=O)[C@@H](OC(C)=O)[C@@H]1OC(C)=O
active: [5] 53 µM
not listed: [11] | [13] | [20]
inactive: all other assays above

COc1ccc2sc(C(=O)Nc3nnn[nH]3)c(OC(C)C)c2c1
active: [3] 26.9 µM | [4] 158 µM | [6] 27 µM | [8] 41.8 µM | [12] 146 µM | [13] 25.7 µM
not listed: [9] | [11]
inactive: all other assays above

CC[C@H]1CC[C@H](NCc2cc3c(cc2OC)[C@H]2C[C@H]2C(=O)N3C)[C@H](c2ccccc2)N1
active: [1] 58.6 µM | [2] 15.9 µM | [7] 55.4 µM | [12] 71.3 µM | [14] 100 µM | [16] 100 µM
not listed: [11] | [19] | [20]
inactive: all other assays above

CN(C)c1ccc(N=NS(=O)(=O)O)cc1
active: [5] 7.46 µM | [6] 43.8 µM
not listed: [11] | [13] | [19] | [20]
inactive: all other assays above

CCCN(C1CCN(C(=O)C2CCNCC2)CC1)[C@@H]1CCc2ccc(OC)cc2C1
active: [4] 68.6 µM | [5] 32.9 µM | [7] 82.6 µM | [8] 53.3 µM | [10] 45.1 µM | [12] 100 µM | [16] 153 µM | [17] 152 µM | [18] 153 µM
inactive: [1] | [2] | [3] | [6] | [9] | [19] | [14] | [15]

CCCCC(CC)COC(=O)CCCCCCCCC(=O)OCC(CC)CCCC (stereo not given)
active: [1] 25.2 µM
not listed: [9] | [20]
inactive: all other assays above

CCOc1cccc(-n2cc(C(=O)N3CCN(c4cc(C(=O)O)c5ccccc5c4)CC3)nc2-c2ccc(C)cc2)c1
active: [4] 25.1 µM | [6] 18.4 µM | [8] 54.7 µM | [9] 26 µM | [12] 27.1 µM
not listed: [11] | [13] | [20]
inactive: all other assays above

Nc1cccc(N)c1
not listed: [11] | [13] | [19] | [20]
inactive: all other assays above
